In all, about 5,500 compounds went through this assay and about 2,000 (36%) were called active. Roughly 18% stayed inconclusive and do not appear here. Cut-off read from the data, not from the text of the source: active = normalized growth mostly below about 0.91 (no sharp cut-off); inconclusive = no clear call, values can overlap the other calls; inactive = mostly above about 0.92. Some of the results follow.
Assay: chemical genetic growth profiling, strain panel (AID 1159580);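 note: tested at 20 µM; growth read once vehicle control cultures reached saturation at 30 °C; 1 = growth at the plate median or of vehicle wells; lower values mean less growth of the strain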
Settings: growth OD
[1] = S. cerevisiae deletion strains, locus YAL013W, strain DEP1, hits give low values
[2] = S. cerevisiae deletion strains, locus YBR229C, strain ROT2, hits give low values
[3] = S. cerevisiae deletion strains, locus YCL061C, strain MRC1, hits give low values
[4] = S. cerevisiae deletion strains, locus YDL101C, strain DUN1, hits give low values
[5] = S. cerevisiae deletion strains, locus YDL134C, strain PPH21, hits give low values
[6] = S. cerevisiae deletion strains, locus YDR150W, strain NUM1, hits give low values
[7] = S. cerevisiae deletion strains, locus YEL061C, strain CIN8, hits give low values
[8] = S. cerevisiae deletion strains, locus YGR078C, strain PAC10, hits give low values
[9] = S. cerevisiae deletion strains, locus YHR030C, strain SLT2, hits give low values
[10] = S. cerevisiae deletion strains, locus YHR087W, strain rtc3, hits give low values
[11] = S. cerevisiae deletion strains, locus YJR043C, strain POL32, hits give low values
[12] = S. cerevisiae deletion strains, locus YJR075W, strain HOC1, hits give low values
[13] = S. cerevisiae deletion strains, locus YLR039C, strain RIC1, hits give low values
[14] = S. cerevisiae deletion strains, locus YLR058C, strain SHM2 (second series), hits give low values
[15] = S. cerevisiae deletion strains, locus YLR085C, strain ARP6, hits give low values
[16] = S. cerevisiae deletion strains, locus YLR262C, strain YPT6, hits give low values
[17] = S. cerevisiae deletion strains, locus YML094W, strain GIM5, hits give low values
[18] = S. cerevisiae deletion strains, locus YMR219W, strain ESC1, hits give low values
[19] = S. cerevisiae deletion strains, locus YMR263W, strain SAP30, hits give low values
[20] = S. cerevisiae deletion strains, locus YNL153C, strain GIM3, hits give low values
[21] = S. cerevisiae deletion strains, locus YNL298W, strain CLA4 (second series), hits give low values
[22] = S. cerevisiae deletion strains, locus YNL322C, strain KRE1, hits give low values
[23] = S. cerevisiae deletion strains, locus YNR030W, strain Alg12, hits give low values
[24] = S. cerevisiae deletion strains, locus YPL055C, strain LGE1, hits give low values
[25] = S. cerevisiae deletion strains, locus YPL241C, strain CIN2, hits give low values
[26] = S. cerevisiae deletion strains, locus YPR135W, strain CTF4, hits give low values
[27] = S. cerevisiae strains, strain wild type, hits give low values
[28] = S. cerevisiae deletion strains, locus YGR229C, strain SMI1, hits give low values
[29] = S. cerevisiae deletion strains, locus YJL187C, strain SWE1, hits give low values
[30] = S. cerevisiae deletion strains, locus YKL190W, strain CNB1, hits give low values
[31] = S. cerevisiae deletion strains, locus YAL040C, strain CLN3, hits give low values
[32] = S. cerevisiae deletion strains, locus YCL061C, strain MRC1 (second series), hits give low values
[33] = S. cerevisiae deletion strains, locus YDR363W, strain ESC2, hits give low values
[34] = S. cerevisiae deletion strains, locus YER002W, strain NOP16, hits give low values
[35] = S. cerevisiae deletion strains, locus YMR307W, strain GAS1, hits give low values
[36] = S. cerevisiae deletion strains, locus YNL175C, strain NOP13, hits give low values
[37] = S. cerevisiae deletion strains, locus YNL197C, strain WHI3, hits give low values
[38] = S. cerevisiae deletion strains, locus YNL224C, strain SQS1, hits give low values
[39] = S. cerevisiae deletion strains, locus YOR083W, strain WHI5 (second series), hits give low values
[40] = S. cerevisiae deletion strains, locus YOL006C, strain TOP1, hits give low values

Measured: normalized growth

O=[N+]([O-])c1ccc(N2CCOCC2)cc1
inactive: [1] 0.996 | [2] 1 | [3] 1.02 | [4] 1.06 | [5] 0.969 | [6] 1.05 | [7] 0.969 | [8] 1.03 | [9] 1.05 | [10] 0.937 | [11] 1.04 | [12] 0.978 | [13] 0.991 | [14] 0.976 | [15] 0.98 | [16] 0.962 | [17] 0.939 | [18] 0.992 | [19] 1.03 | [20] 1.03 | [21] 0.988 | [22] 0.965 | [23] 0.974 | [24] 0.971 | [25] 1.01 | [26] 1.02 | [27] 0.982

O=C1c2ccccc2C(=O)N1CN(CCSc1ccccc1)CN1C(=O)c2ccccc2C1=O
inactive: [1] 1.01 | [2] 0.987 | [4] 0.992 | [6] 0.993 | [7] 0.987 | [8] 0.993 | [28] 1 | [9] 1.01 | [10] 0.986 | [29] 1.03 | [11] 1.01 | [12] 0.981 | [30] 1 | [13] 0.986 | [14] 1 | [15] 0.957 | [16] 1.07 | [17] 0.973 | [18] 0.992 | [19] 1.01 | [20] 1.01 | [21] 0.978 | [22] 0.994 | [23] 1 | [24] 0.995 | [25] 0.964 | [26] 1.05

O=C1C(SCCO)=C(SCCO)C(=O)c2ccccc21
inactive: [31] 1.06 | [32] 0.982 | [6] 0.981 | [33] 0.966 | [34] 1.04 | [8] 0.982 | [36] 0.988 | [37] 0.99 | [38] 0.985 | [25] 0.996
active: [35] 0.751 | [39] 0.858

OCc1ccccc1-c1ccccc1
inactive: [1] 0.995 | [2] 0.984 | [3] 0.957 | [4] 0.941 | [5] 0.985 | [6] 0.924 | [7] 0.987 | [8] 0.985 | [28] 0.993 | [9] 0.984 | [10] 1.01 | [29] 1 | [11] 0.971 | [12] 1.02 | [30] 1.01 | [13] 0.952 | [14] 1.02 | [15] 1.03 | [16] 0.99 | [17] 0.959 | [18] 0.99 | [19] 0.987 | [20] 0.95 | [21] 1 | [22] 1.02 | [23] 0.994 | [40] 0.997 | [24] 0.85 | [25] 0.988 | [26] 0.976 | [27] 1.01

O=C(O)CSC1CCS(=O)(=O)C1 (configuration not stated)
inactive: [1] 1.02 | [2] 0.998 | [3] 1.02 | [4] 1.02 | [5] 1.02 | [6] 0.956 | [7] 1.04 | [8] 1.01 | [9] 1.05 | [10] 1.01 | [11] 1 | [12] 1.06 | [30] 1.01 | [13] 1.06 | [14] 1.01 | [15] 1 | [16] 1.06 | [17] 1.03 | [18] 1 | [19] 1 | [20] 0.997 | [21] 1.01 | [22] 1.03 | [23] 1 | [24] 0.906 | [25] 1.01 | [26] 1.02 | [27] 1.01

N=C(N)c1ccccc1
inactive: [1] 1.01 | [31] 0.991 | [32] 1.01 | [6] 1 | [33] 1.01 | [34] 1.02 | [20] 1.07 | [36] 0.999 | [37] 1.03 | [38] 1.01 | [22] 1.02 | [39] 1.06

Cn1c(CSc2ccccc2)n[nH]c1=S
inactive: [1] 0.997 | [2] 0.99 | [4] 0.994 | [5] 1.01 | [6] 0.949 | [7] 1.02 | [8] 0.977 | [9] 1.01 | [10] 0.982 | [11] 0.978 | [12] 0.987 | [13] 1.05 | [14] 0.998 | [15] 1.09 | [16] 1.04 | [17] 1.01 | [18] 0.992 | [19] 0.963 | [35] 1.2 | [20] 0.981 | [21] 1.03 | [22] 1.01 | [23] 1.02 | [24] 0.965 | [25] 1.02 | [26] 1.04 | [27] 1.01

NC(=S)CSc1ccccc1
active: [7] 0.87 | [9] 0.62 | [30] 0.864 | [15] 0.591 | [21] 0.711 | [23] 0.681 | [40] 0.31 | [25] 0.832 | [27] 0.888
inactive: [1] 0.937 | [2] 0.969 | [4] 1.01 | [6] 0.921 | [8] 0.99 | [28] 0.991 | [10] 1.03 | [29] 0.969 | [11] 0.924 | [12] 1.04 | [13] 0.883 | [14] 1 | [16] 0.919 | [17] 0.892 | [18] 0.999 | [20] 0.981 | [22] 1.04 | [24] 0.855 | [26] 0.679

From PubChem BioAssay AID1159580 (chemical genetic matrix, 2015)
